This note sets out measurements from PubChem BioAssay (EPA / NIEHS).

Several values for one entry are separate records, joined by “and”; a condition that tells them apart may be missing. Identical values can stand only once. Results filed as inconclusive are left out. Activity calls are given as the source filed them. Rule for the calls: active = hit-call score of the fitted dose curve at least 0.9, where 1 is the maximum; inconclusive = response in the unintended direction; inactive = score below 0.9.

Broadly, the AC50 is the midpoint of the concentration-response curve, whichever way the signal moves.

In one assay the target is THRA (gene 7067) (UniProt P10827). The assay is described as follows: TOX21_TRA_COA_Antagonist_Followup_ratio: Tox21 Thyroid Hormone Receptor alpha Antagonism through Coactivator Recruitment Follow-Up Assay, Ratio (AID 2283953). The gist of the method:
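We measured antagonism of T3-type coactivator recruitment using a TR-FRET ratio (emission 520 and 495 nm) between a Tb-labelled anti-GST antibody on TRα LBD (2.5 nM) and SRC-2 peptide (200 nM). Activity was scaled between DMSO and T3 wells.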

The next assay concerns the target THRB (gene 7068) (UniProt P10828). In words: TOX21_TRB_BLA_Antagonist_Followup_ratio: Tox21 Thyroid Hormone Receptor beta Antagonism Beta-lactamase (BLA) Follow-Up Assay, Ratio (AID 2283958). The method in brief:
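Read-out: blue/green (460:530 nm) ratio of cleaved to uncleaved CCF4-AM after 2 h at room temperature, fitted against DMSO baseline. HEK293T UAS-bla cells carrying GAL4-human TRβ LBD were exposed 18 h, 37C/5% CO2.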

A short description of assay [1]: TOX21_TRB_BLA_Antagonist_Followup_viability: Viability Assessment in the Tox21 Thyroid Hormone Receptor beta Antagonism Beta-lactamase (BLA) Follow-Up Assay (AID 2283961). The gist of the method:
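Viability read as CellTiter-Glo ATP luminescence (loss of signal = cytotoxicity) in the same plates as the TRβ-bla readout. TRβ-LBD/GAL4 UAS-bla HEK293T cells were exposed to compounds, 11 concentrations in triplicate, for 18 h at 37C/5% CO2.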

Assay [2] concerns the target Retinoic acid receptor RXR-alpha (Homo sapiens) (UniProt P19793). In words: TOX21_TR_RXR_BLA_Antagonist_Followup_ratio: Tox21 Thyroid Hormone Receptor beta Retinoid X Receptor alpha (RXRa) Antagonism Beta-lactamase (BLA) Follow-Up Assay, Ratio (AID 2283972). The gist of the method:
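Beta-lactamase reporter readout as cleaved/uncleaved substrate ratio (460:530 nm) after 2 h substrate loading at room temperature. GAL4-RXRa bla HEK293T cells were exposed 16 h at 37C to 11-point compound series; loss of signal scored against DMSO baseline.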

Assay [3] can be described thus: TOX21_TR_RXR_BLA_Antagonist_Followup_viability: Viability Assessment in the Tox21 Thyroid Hormone Receptor beta Retinoid X Receptor alpha (RXRa) Antagonism Beta-lactamase (BLA) Follow-Up Assay (AID 2283979). The method in brief:
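Follow-up compounds (11 concentrations, triplicate) were incubated 16 h at 37C/5% CO2 with HEK293T RXRa-bla cells seeded at 2,500/well in charcoal-stripped-serum medium. ATP content by CellTiter-Glo luminescence gave viability; curves fitted in both directions against DMSO.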

In assay [4] the target is rat Androgen Receptor (AR), Ar (gene 24208) (UniProt P15207). The assay is described as follows: NVS_NR_rAR: NovaScreen (NVS) Nuclear Receptor Binding Assay for rat Androgen Receptor (AR) (AID 2283366). The method in brief: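 Actives from a duplicate single-concentration (25 uM) primary run went on to concentration series. Displacement of radioligand was counted by filtration and scintillation, 18 h post-dose, using prostate extracts from testosterone-pretreated rats, with DMSO as baseline.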

Assay [5] is described as follows: CCTE_Deisenroth_AIME_96WELL_CTox_Active: Cytotoxicity Assessment (CTOX) in CCTE's 96-well Estrogen Receptor Transactivation Assay with AIME metabolic competence (metabolism positive), Deisenroth Lab (AID 2284028). The method in brief:
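Cytotoxicity in VM7Luc4E2 breast cells after 24 h exposure to medium from a 2 h metabolic pre-incubation with induced rat hepatic S9 in alginate microspheres; fluorescent live-cell protease readout, 10-point series 0.002–200 uM, n=4.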

Assay [6] in a line: CCTE_Deisenroth_AIME_96WELL_CTox_Inactive: Cytotoxicity Assessment (CTOX) in CCTE's 96-well Estrogen Receptor Transactivation Assay without AIME metabolic competence (metabolism negative), Deisenroth Lab (AID 2284029). The method in brief:
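Cytotoxicity in VM7Luc4E2 breast cells was scored as loss of fluorescent signal from a live-cell protease substrate 24 h after exposure, using bidirectional curve fitting. Test media came from a 2 h metabolism-negative pre-incubation (alginate-water, no hepatic S9) of compounds at 0.002-200 uM, with at least four replicates.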

The target in assay [7] is guinea pig Opioid, Kappa 1 Receptor (OpiateK), OPRK1 (gene 100135587) (UniProt P41144). The assay is described as follows: NVS_GPCR_gOpiateK: NovaScreen (NVS) G Protein-Coupled Receptor Assay for guinea pig Opioid, Kappa 1 Receptor (OpiateK) (AID 2283252).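 Note: active means reduced radioligand binding relative to DMSO.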 The gist of the method:
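Radioligand binding to kappa opioid receptor in guinea pig cerebellar membranes, read by filtration and scintillation at 2 h. Compounds first tested in duplicate at 25 uM, then actives in concentration series; signal loss fitted against DMSO.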

A short description of assay [8]: CCTE_Mundy_HCI_hNP1_Pro_ResponderAvgInten: CCTE's Proliferation Assay in human neuroprogenitor cells, Mundy Lab (AID 2284224).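 Note: human neural progenitor cells hNP1 derived from WA09 embryonic stem cells.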 The method in brief:
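Proliferation was scored as BrdU labelling intensity in human neural progenitors derived from WA09 embryonic cells, measured 26.25 hours after chemical dosing. Activity was fitted relative to DMSO.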

Assay [9] can be described thus: TOX21_TR_RXR_BLA_Agonist_Followup_viability: Viability Assessment in the Tox21 Thyroid Hormone Receptor beta Retinoid X Receptor alpha (RXRa) Agonism Beta-lactamase (BLA) Follow-Up Assay (AID 2283970). The method in brief:
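CellTiter-Glo ATP quantitation as viability read-out in RXRa-bla HEK293T cells (2,500/well, charcoal-stripped 2% FBS medium), 16h compound incubation at 37C. Loss of signal versus DMSO taken as cytotoxicity, analyzed by bidirectional curve fitting.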

Assay [10] concerns the target Glucocorticoid receptor (Homo sapiens) (UniProt P04150). The assay is described as follows: NVS_NR_hGR: NovaScreen (NVS) Nuclear Receptor Binding Assay for human Glucocorticoid Receptor (GR) (AID 2283363).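 Note: activity is loss of specific radioligand binding signal relative to DMSO.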 The gist of the method: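 Compounds first tested in duplicate at 25 uM, actives followed up in concentration series. Binding to extracted GR protein measured as competitive radioligand displacement, filter scintillation read 16 h post-dosing, normalised to DMSO.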

For a further assay, the system named is IYD (gene 389434). The assay is described as follows: CCTE_GLTED_hIYD: CCTE's human Iodotyrosine Deiodinase (xIYD) Inhibition Assay, Great Lakes Toxicology and Ecology Division (GLTED) Lab (AID 2284317).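 Note: cell-free human IYD enzyme made in baculovirus insect cells; iodide freed from monoiodotyrosine measured by cerium arsenite color change at 420 nm.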 The method in brief: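 Cell-free; baculovirus/insect-cell hIYD + MIT substrate + chemical, 3 h. Dowex column cleanup, then Ce4+/As3+ Sandell-Kolthoff read at A420 nm. Triplicate plates; normalized to 3-nitro-L-tyrosine (positive) and DMSO/NaOH (solvent).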

Assay [11] addresses Tyrosine-protein phosphatase non-receptor type 11 (Homo sapiens) (UniProt Q06124). The assay is described as follows: NVS_ENZ_hPTPN11: NovaScreen (NVS) Enzymatic Assay for human Protein Tyrosine Phosphatase Non-receptor Type 11 (PTPN11) (AID 2283202). The gist of the method: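 Compounds first tested in duplicate at 25 uM; those reaching ~30% inhibition rerun in singleton concentration-response, top 50 uM. Phosphatase activity measured after 0.5 h by fluorescence with mobility-shift separation, relative to DMSO.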

Assay [12] is described as follows: ATG_M_06_XSP2: Attagene TRANS-FACTORIAL Multi-Species (XSP2) HepG2 Assay for M06 Transcription Factor (Internal Marker) (AID 2283811).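 Note: hits are increases in signal above the DMSO baseline.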 The gist of the method:
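Internal-marker reporter transcript, quantified by RT-PCR, 6-FAM labelling, HpaI digestion and capillary electrophoresis, 24 hours after dosing transfected HepG2 cells with 3 nM 6-alpha-fluorotestosterone and 1.5 nM norgestrel present; DMSO baseline.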

Assay [13] deals with turtle Estrogen Receptor (ERa), gene 101933533. In words: ATG_trERa_XSP2: Attagene TRANS-FACTORIAL Multi-Species (XSP2) HepG2 Assay for turtle Estrogen Receptor (ERa) (AID 2283812).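 Note: actives raise reporter signal above DMSO so AC50 reflects agonist activity.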 The gist of the method:
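Readout is reporter mRNA quantified by RT-PCR with capillary electrophoresis after 24 h compound exposure, increase relative to DMSO. Uses transiently transfected human HepG2 liver cells carrying a chimeric turtle ERa-Gal4 receptor driving GAL4-UAS reporters.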

In assay [14] the target is Estrogen receptor beta (Homo sapiens) (UniProt Q92731). In words: ATG_hERb_XSP2: Attagene TRANS-FACTORIAL Multi-Species (XSP2) HepG2 Assay for human Estrogen Receptor (ERb) (AID 2283813).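 Note: actives raise reporter mRNA above DMSO so AC50 reflects agonist induction.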 The gist of the method: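 Transient TRANS reporter system in HepG2: after 24 h of chemical, RNA is reverse-transcribed, reporter cDNA amplified, FAM-labelled and sized by capillary electrophoresis. Induction of the human ERb-Gal4 reporter is measured relative to DMSO.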
Estrogen receptor beta (Homo sapiens), sequence (Q92731 whole entry, looked up, the tested form may be a part): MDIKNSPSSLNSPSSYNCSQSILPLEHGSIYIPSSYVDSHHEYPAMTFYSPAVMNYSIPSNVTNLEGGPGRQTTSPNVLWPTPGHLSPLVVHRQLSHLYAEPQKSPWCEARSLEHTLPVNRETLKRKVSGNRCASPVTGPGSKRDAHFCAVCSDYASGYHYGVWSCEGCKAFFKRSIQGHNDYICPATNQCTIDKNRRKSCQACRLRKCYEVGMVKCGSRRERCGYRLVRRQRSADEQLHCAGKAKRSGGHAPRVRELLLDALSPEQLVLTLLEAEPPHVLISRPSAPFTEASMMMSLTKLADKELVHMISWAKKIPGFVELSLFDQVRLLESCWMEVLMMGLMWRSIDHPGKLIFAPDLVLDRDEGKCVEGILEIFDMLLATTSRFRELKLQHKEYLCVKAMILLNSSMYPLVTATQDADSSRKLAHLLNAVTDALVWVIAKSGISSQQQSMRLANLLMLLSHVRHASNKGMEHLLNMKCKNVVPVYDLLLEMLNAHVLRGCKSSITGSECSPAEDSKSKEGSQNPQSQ

Assay [15] concerns the target GAL4 Transcription Factor (Internal Marker), GAL4 (gene 855828) (UniProt P04386). The assay is described as follows: ATG_GAL4_XSP2: Attagene TRANS-FACTORIAL Multi-Species (XSP2) HepG2 Assay for GAL4 Transcription Factor (Internal Marker) (AID 2283814).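 Note: GAL4 reporter mRNA background control in MRTU transfected cells not a receptor target.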 The method in brief: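 Background-control readout: gain-of-signal fitted against DMSO. After 24 h exposure of transfected HepG2 (MRTU, GAL4-UAS reporters; 3 nM 6-alpha-fluorotestosterone, 1.5 nM norgestrel present), transcripts quantified by RT-PCR and capillary electrophoresis fluorescence.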

The target of assay [16] is zebrafish Estrogen Receptor (ER1), esr1 (gene 259252) (UniProt P57717). In words: ATG_zfER1_XSP2: Attagene TRANS-FACTORIAL Multi-Species (XSP2) HepG2 Assay for zebrafish Estrogen Receptor (ER1) (AID 2283816). The method in brief:
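After 24 h compound exposure, RNA from transfected HepG2 cells was reverse-transcribed and reporter transcripts resolved by capillary electrophoresis. The TRANS format reads exogenous zebrafish ER1-Gal4 chimera activity on GAL4-UAS elements; gain of signal against DMSO.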

For assay [17], the target named is chicken Estrogen Receptor (ERa), ESR1 (gene 396099) (UniProt P06212). In words: ATG_chERa_XSP2: Attagene TRANS-FACTORIAL Multi-Species (XSP2) HepG2 Assay for chicken Estrogen Receptor (ERa) (AID 2283817).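 Note: actives raise reporter signal above DMSO so AC50 reflects ER activation.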 The gist of the method: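 Reporter mRNA induction read by RT-PCR, fluorescent labelling and capillary electrophoresis after 24 h exposure; positive-direction fit against DMSO baseline. HepG2 cells transfected with multiplexed GAL4-UAS units including chicken ERa chimera; medium contained 3 nM 6-alpha-fluorotestosterone plus 1.5 nM norgestrel.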
chicken Estrogen Receptor (ERa), ESR1 (gene 396099), sequence (P06212 whole entry, looked up, the tested form may be a part): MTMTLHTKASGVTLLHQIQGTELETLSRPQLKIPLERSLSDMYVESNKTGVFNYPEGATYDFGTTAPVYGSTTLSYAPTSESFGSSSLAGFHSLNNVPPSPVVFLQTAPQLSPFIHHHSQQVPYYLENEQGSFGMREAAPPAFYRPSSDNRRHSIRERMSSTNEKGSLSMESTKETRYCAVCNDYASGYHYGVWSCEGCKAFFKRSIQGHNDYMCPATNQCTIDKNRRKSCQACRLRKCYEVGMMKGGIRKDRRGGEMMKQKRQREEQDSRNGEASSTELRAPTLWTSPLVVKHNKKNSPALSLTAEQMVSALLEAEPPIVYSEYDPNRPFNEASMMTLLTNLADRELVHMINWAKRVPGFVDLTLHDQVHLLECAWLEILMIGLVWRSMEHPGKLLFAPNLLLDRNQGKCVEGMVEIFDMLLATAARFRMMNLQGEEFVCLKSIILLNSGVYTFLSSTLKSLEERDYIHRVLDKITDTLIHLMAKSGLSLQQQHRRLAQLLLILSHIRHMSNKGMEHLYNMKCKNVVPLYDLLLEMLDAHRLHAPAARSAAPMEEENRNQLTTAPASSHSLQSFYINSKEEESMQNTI

zebrafish Estrogen Receptor (ER1), esr1 (gene 259252), sequence (P57717 whole entry, looked up, the tested form may be a part): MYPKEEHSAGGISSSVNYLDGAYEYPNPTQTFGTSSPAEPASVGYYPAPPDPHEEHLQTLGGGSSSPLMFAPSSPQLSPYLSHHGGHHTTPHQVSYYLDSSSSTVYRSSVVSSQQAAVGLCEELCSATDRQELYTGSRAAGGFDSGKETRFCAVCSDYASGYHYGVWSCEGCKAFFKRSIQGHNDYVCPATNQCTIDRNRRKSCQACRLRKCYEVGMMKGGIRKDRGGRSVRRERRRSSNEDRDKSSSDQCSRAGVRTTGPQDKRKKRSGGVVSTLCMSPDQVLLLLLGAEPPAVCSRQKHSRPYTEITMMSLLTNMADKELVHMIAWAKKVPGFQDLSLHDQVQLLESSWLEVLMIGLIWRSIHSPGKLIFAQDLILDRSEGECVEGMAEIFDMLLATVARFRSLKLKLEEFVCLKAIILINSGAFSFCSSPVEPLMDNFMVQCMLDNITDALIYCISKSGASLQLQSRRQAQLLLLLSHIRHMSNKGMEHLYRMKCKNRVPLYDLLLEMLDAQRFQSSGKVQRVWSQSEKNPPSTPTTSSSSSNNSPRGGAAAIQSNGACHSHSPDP
Glucocorticoid receptor (Homo sapiens), sequence (P04150 whole entry, looked up): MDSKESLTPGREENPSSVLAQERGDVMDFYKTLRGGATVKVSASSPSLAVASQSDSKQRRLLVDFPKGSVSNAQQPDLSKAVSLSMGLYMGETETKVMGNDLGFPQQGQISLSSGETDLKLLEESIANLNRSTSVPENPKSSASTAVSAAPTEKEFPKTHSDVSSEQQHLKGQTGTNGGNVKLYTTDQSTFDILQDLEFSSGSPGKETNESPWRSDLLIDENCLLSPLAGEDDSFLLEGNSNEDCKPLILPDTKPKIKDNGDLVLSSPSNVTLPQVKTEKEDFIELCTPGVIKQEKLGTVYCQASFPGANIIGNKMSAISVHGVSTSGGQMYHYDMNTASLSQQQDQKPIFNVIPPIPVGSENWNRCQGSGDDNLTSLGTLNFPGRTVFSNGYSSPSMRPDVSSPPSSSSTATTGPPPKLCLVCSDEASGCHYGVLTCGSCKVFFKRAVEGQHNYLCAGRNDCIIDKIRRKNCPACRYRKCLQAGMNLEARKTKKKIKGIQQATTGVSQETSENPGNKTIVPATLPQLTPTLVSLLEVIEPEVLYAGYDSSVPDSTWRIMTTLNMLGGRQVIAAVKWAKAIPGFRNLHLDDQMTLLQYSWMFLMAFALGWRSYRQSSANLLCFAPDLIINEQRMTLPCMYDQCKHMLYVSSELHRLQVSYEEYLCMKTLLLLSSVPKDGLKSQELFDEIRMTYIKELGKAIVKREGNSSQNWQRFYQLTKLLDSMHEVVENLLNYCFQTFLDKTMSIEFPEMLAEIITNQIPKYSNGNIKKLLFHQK
GAL4 Transcription Factor (Internal Marker), GAL4 (gene 855828), sequence (P04386 whole entry, looked up, the tested form may be a part): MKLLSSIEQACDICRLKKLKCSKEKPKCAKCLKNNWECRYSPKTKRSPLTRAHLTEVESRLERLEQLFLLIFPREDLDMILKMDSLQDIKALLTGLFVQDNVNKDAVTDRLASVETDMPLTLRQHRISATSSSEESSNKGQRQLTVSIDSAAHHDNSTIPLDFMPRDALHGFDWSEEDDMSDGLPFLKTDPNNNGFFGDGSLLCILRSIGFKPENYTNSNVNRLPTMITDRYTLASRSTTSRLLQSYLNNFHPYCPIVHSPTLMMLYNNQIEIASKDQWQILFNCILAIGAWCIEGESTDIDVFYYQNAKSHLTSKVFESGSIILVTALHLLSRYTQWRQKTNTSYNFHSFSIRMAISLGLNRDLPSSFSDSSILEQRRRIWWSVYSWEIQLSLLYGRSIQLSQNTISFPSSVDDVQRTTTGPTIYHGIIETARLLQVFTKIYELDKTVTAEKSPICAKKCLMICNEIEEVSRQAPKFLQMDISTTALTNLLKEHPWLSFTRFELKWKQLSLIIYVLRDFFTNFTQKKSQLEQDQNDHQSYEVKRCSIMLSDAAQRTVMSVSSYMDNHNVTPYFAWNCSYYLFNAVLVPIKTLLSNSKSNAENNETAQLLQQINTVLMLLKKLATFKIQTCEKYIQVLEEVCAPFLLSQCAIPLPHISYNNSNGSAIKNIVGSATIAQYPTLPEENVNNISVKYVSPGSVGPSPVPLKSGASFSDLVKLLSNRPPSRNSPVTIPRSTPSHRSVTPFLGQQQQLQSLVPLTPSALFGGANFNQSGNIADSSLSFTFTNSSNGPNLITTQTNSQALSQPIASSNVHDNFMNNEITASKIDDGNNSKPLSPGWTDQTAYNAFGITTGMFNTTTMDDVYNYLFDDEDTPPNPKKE
Retinoic acid receptor RXR-alpha (Homo sapiens), sequence (P19793 whole entry, looked up, the tested form may be a part): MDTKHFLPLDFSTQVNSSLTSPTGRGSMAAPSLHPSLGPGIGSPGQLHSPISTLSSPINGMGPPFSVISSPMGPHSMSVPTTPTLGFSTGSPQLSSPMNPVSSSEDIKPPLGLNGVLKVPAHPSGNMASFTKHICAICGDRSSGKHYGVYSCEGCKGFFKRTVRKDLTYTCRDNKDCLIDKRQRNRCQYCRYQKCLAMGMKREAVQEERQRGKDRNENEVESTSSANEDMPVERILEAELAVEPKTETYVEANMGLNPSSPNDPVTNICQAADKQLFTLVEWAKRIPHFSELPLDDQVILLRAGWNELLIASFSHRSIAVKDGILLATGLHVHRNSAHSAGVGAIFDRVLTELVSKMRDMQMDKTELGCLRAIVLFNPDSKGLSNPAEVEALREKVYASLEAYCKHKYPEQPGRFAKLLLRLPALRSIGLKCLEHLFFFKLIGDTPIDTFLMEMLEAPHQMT
Tyrosine-protein phosphatase non-receptor type 11 (Homo sapiens), sequence (Q06124 whole entry, looked up): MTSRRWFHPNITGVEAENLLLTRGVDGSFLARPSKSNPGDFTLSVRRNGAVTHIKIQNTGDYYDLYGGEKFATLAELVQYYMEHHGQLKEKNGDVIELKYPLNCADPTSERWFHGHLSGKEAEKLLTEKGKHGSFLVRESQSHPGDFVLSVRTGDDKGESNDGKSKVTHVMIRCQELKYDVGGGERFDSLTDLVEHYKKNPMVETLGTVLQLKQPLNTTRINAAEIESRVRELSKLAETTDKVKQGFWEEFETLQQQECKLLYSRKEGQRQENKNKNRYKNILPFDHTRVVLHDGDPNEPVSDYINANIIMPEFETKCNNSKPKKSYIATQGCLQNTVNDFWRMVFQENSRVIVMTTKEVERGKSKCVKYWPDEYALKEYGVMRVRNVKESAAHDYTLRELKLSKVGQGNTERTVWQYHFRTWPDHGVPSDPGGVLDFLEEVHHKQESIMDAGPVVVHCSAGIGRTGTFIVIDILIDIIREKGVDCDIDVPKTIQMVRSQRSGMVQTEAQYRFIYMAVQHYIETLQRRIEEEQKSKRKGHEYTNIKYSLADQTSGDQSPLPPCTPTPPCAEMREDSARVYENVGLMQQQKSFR
guinea pig Opioid, Kappa 1 Receptor (OpiateK), OPRK1 (gene 100135587), sequence (P41144 whole entry, looked up): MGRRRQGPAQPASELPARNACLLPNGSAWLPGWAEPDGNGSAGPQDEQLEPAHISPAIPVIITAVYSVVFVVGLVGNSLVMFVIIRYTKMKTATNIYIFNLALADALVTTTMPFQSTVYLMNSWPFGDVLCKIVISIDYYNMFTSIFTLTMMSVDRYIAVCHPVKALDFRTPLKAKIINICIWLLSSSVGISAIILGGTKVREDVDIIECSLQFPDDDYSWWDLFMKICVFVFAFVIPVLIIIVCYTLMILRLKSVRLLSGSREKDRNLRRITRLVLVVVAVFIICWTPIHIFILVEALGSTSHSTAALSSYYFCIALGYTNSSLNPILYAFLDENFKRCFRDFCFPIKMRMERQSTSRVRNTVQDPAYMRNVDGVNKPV

In the case of `CC(C)n1c(/C=C/[C@@H](O)C[C@@H](O)CC(=O)O)c(-c2ccc(F)cc2)c2ccccc21`, the outcome (with THRA (gene 7067); with THRB (gene 7068); in [1]; in [2]; in assay [3]) was inactive.

`Cc1cc(-n2nc3ccc(Cl)cc3n2)c(O)c(C(C)(C)C)c1`: the compound was classed as inactive in assay [4], in assay [5] and in [6].

As to `CN(C)CCC(c1ccc(Cl)cc1)c1ccccn1` (stereo not given), in assay [7], the AC50 was 12.7 µM (active).

In the case of `NC(N)=Nc1nc(CSCCC(N)=NS(N)(=O)=O)cs1`, the compound was called inactive in assay [8].

Regarding `CC(C)CC(=O)O`, the call in assay [9] was inactive.

As for `CCCCC(CC)COC(=O)CS` (stereo not given), the AC50 in [10] was 25 µM (active).

As for `Cc1cc2nc3c(=O)[nH]c(=O)nc-3n(C[C@H](O)[C@H](O)[C@H](O)CO)c2cc1C`, the AC50 with IYD (gene 389434) was 94.2 µM (active).

For `Cc1cc(O)cc(C)c1Cl`, the result in assay [11], in assay [12] and in assay [15] was inactive. Besides, the AC50 in [13] is 45.8 µM (active) and 16.2 µM (active); in assay [14], 7.77 µM (active) and 7.9 µM (active); in [16], 76 µM (active) and 29.7 µM (active); in assay [17] it was 24.2 µM (active) and 31.7 µM (active).
